Whole data set: some 33,000 sequences, median “e-score” near -0.053, cut for the highest 2% near 0.38. The sample as a whole holds a higher share of the highest values than the screen did.

The target of the test is T1, SIX1 homeodomain (reference allele) (human, UniProt Q15475 108-198).
T1 sequence: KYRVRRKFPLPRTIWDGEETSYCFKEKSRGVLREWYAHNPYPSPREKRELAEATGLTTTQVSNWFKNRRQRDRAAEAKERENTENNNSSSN
The experiment in a line: universal protein binding microarray; Universal all-10-mer PBM (8x60K, AMADID 030236), 300 nM GST-tagged protein, Alexa Fluor 488 anti-GST; buffer, salt, pH and temperature not stated (as in Berger); high values mean tight binding. Particulars: protein: ivt; tags: N-terminal GST; dsDNA, one strand shown. The gist of the method: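 Binding of GST-tagged homeodomains is given as 8-mer E-scores from the Universal PBM Analysis Suite. The proteins were produced by in vitro transcription/translation, quantified by anti-GST western blot against a recombinant GST standard curve, and applied in duplicate at 300 nM final concentration to universal 'all 10-mer' protein binding microarrays (8×60K format).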
Regarding AATACTCT, the binding signal is 0.257 ± 0.089 E-score.
For CTGATATA, the binding signal amounted to 0.358 ± 0.0287 E-score.
As for CATATCCG, the binding signal was determined as 0.426 ± 0.0135 E-score.
As for ATACCACC, the figure is 0.403 ± 0.00615 E-score; as for TACACCTA, 0.304 ± 0.0311 E-score.
As for CGGTGATC, the figure is 0.351 ± 0.0309 E-score.
As to GCCTATCA, the binding signal amounted to 0.289 ± 0.00848 E-score.
As for AAAATCCG, the figure is 0.175 ± 0.0497 E-score; as for CTCCTATC, 0.2712 ± 0.00126 E-score; as for ATCGCAAC, 0.198 ± 0.0486 E-score.
Consider CGATATCG, for which the binding signal is 0.439 ± 0.0105 E-score.
On to AATGATCT, for which the binding signal was found to be 0.369 ± 0.0567 E-score.
For the sequence GATCTGCC, the binding signal was 0.334 ± 0.00569 E-score.
Under AGGATATA stands 0.346 ± 0.0479 E-score; under ATCCGAAT, 0.313 ± 0.0137 E-score; under ACTATACT, 0.211 ± 0.0749 E-score.
GACACTCC: the binding signal stood at 0.258 ± 0.0239 E-score.
Turning to ACGGTATC, the binding signal turned out to be 0.461 ± 0.00576 E-score.
As for CCGTCTCG, the binding signal was found to be 0.232 ± 0.00359 E-score.
Under CCATATCG stands 0.4544 ± 0.00281 E-score.
As for ATATACCC, the figure is 0.446 ± 0.0125 E-score; as for AGTGATAC, 0.489 ± 0.00626 E-score; as for CTTGTATA, 0.213 ± 0.0563 E-score.
As for CTTATCCC, the figure is 0.235 ± 0.0469 E-score; as for AACATATC, 0.378 ± 0.0821 E-score; as for ATCTTCGA, 0.193 ± 0.0484 E-score.
On to ATAGCTAT, for which the binding signal came out at 0.27 ± 0.0878 E-score.
For the sequence CTGGATTA, the binding signal turned out to be 0.177 ± 0.0302 E-score.
As for TAATATGA, the figure is 0.196 ± 0.0472 E-score; as for ATCAGCGG, 0.171 ± 0.08 E-score.
Under GCGATCTA stands 0.218 ± 0.0326 E-score; under GTATCCAA, 0.421 ± 0.0174 E-score.
Under AACAATAT stands 0.253 ± 0.0623 E-score.
For the sequence ACTAGCCG, the binding signal came to 0.183 ± 0.0569 E-score.
As for ACGCATCT, the figure is 0.169 ± 0.0233 E-score; as for GATCAACC, 0.319 ± 0.0399 E-score; as for ATCAATCA, 0.221 ± 0.00233 E-score.
As for GATCCGCC, the figure is 0.427 ± 0.0138 E-score; as for ACCCGGAA, 0.184 ± 0.00414 E-score.
For GAGATACC, the binding signal was found to be 0.44068 ± 0.000332 E-score.
Take CTACTATA: the binding signal was determined as 0.153 ± 0.00888 E-score.
As to GGTATGTA, the binding signal amounted to 0.2127 ± 0.00178 E-score.
Consider GGTATACA, for which the binding signal was determined as 0.3843 ± 0.00371 E-score.
Turning to AGATCATA, the binding signal was 0.323 ± 0.00987 E-score.
With CCCGTGTA, the binding signal was found to be 0.171 ± 0.0224 E-score.
Under CCAGATTA stands 0.252 ± 0.0366 E-score.
As for CTATCAGC, the figure is 0.202 ± 0.00952 E-score; as for ACGATCAC, 0.177 ± 0.0336 E-score.
Turning to ACCTGATA, the binding signal is 0.401 ± 0.0362 E-score.
Under AGTATTAG stands 0.301 ± 0.0212 E-score; under ATCATACA, 0.306 ± 0.0152 E-score.
Under CATATCGC stands 0.424 ± 0.0197 E-score.
In the case of CCGATCTC, the binding signal came to 0.316 ± 0.0192 E-score.
With GGATCCCA, the binding signal came to 0.37 ± 0.0601 E-score.
In the case of AATAGTAT, the binding signal came to 0.251 ± 0.0966 E-score.
Regarding GATCGCGC, the binding signal worked out at 0.197 ± 0.0401 E-score.
For GGGGATGA, the binding signal was found to be 0.267 ± 0.0256 E-score.
Under ATACTAGA stands 0.218 ± 0.0317 E-score.
With CAATATAC, the binding signal amounted to 0.197 ± 0.0146 E-score.
Regarding AGTGATCA, the binding signal turned out to be 0.313 ± 0.0131 E-score.
Regarding CCGCTATC, the binding signal was 0.304 ± 0.0394 E-score.
Under ACAGATCG stands 0.2347 ± 0.00197 E-score; under ATCAGTCA, 0.2227 ± 0.00177 E-score.
Under ATCGATGG stands 0.185 ± 0.0344 E-score; under AGATGTAT, 0.338 ± 0.00993 E-score.
As for CTGGTGTA, the figure is 0.313 ± 0.0189 E-score; as for ATGGTGTA, 0.305 ± 0.00747 E-score.
As to AAACCGAT, the binding signal was 0.184 ± 0.013 E-score.
Under GGTGATAA stands 0.154 ± 0.0176 E-score.
For GAGGATCA, the binding signal was found to be 0.369 ± 0.0176 E-score.
In the case of AGGTTTAT, the binding signal was 0.199 ± 0.0561 E-score.
As for CATATATG, the binding signal turned out to be 0.23 ± 0.0477 E-score.
For ACGGATAC, the binding signal turned out to be 0.454 ± 0.00689 E-score.
Take TATAAATA: the binding signal worked out at 0.16 ± 0.095 E-score.
Under GATCCAGC stands 0.265 ± 0.0768 E-score; under CGGCGATA, 0.3475 ± 0.00182 E-score; under AGTATACT, 0.219 ± 0.0526 E-score.
As for ACATCCGG, the binding signal is 0.174 ± 0.064 E-score.
Under ATCGATAC stands 0.446 ± 0.0107 E-score; under ACATGATC, 0.279 ± 0.0144 E-score.
On to ATCGCCCC, for which the binding signal was found to be 0.253 ± 0.0184 E-score.
As to ATCATGCG, the binding signal was 0.24 ± 0.02 E-score.
Under AGCATATC stands 0.408 ± 0.0304 E-score; under AATATCCG, 0.317 ± 0.0622 E-score; under CGAGGGTA, 0.159 ± 0.0143 E-score.
With ATATCGGG, the binding signal came to 0.4018 ± 0.00171 E-score.
As for TCTATACA, the figure is 0.243 ± 0.0131 E-score.

Values taken from PMC10668032, “Altered binding affinity of SIX1-Q177R correlates with enhanced WNT5A and WNT pathway effector expression in Wilms tumor”.
